# DT40 TDP1 CPT: growth inhibition of DT40 Tdp1-/-;hTDP1 cells with camptothecin (screen for TDP1 inhibitors). chicken DT40 Tdp1-/-;hTDP1 cells + 20 nM CPT, ATP luminescence, 48 h. 420,000 compounds, 12% hits. Potency, µM (titrated, usually from 46.2 µM), without a hit: at the highest dose activity change, negative = growth inhibition, hits mostly inhibitors; further: potency means the concentration at half of the fitted maximal effect; nearly all actives have a fitted effect of over 55% in size
#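 Chicken DT40 Tdp1-/- cells stably complemented with human TDP1 were seeded at 400 cells/well in medium containing 20 nM camptothecin, exposed to pin-transferred compounds, and grown at 37 °C for at least 48 hr. Viability was read as ATP luminescence.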
# ALOX12 inh: blocks human arachidonate 12S-lipoxygenase; purified 12hLO, xylenol orange hydroperoxide absorbance; 580,000 compounds, 1.1% hits; Potency, µM (titrated, usually from 108 µM), for inactives: at the highest dose activity change, negative = inhibition, actives largely listed as inhibitors; P18054; further: potency means the concentration at half of the fitted maximal effect
#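 Purified human 12hLO (150 nM final) in 25 mM Hepes, 0.01% Triton X-100, pH 7.0 was preincubated 15 min at room temperature with compound. Then 40 uM arachidonic acid was added, 30 min. Hydroperoxide was read by Fe-XO absorbance ratio 573/405 nm.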
# HT1080 IDH1KD tx: kills HT-1080 cells with IDH1 knockdown; Potency, µM (series often up to 46.1 µM), without a hit: top-dose activity, negative = toxicity, actives largely listed as cytotoxic; HT-1080 IDH1 knockdown viability, ATP luminescence, 48 h; 360,000 compounds, 2% hits;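 further: potency means the concentration at half of the fitted maximal effect; 0% = DMSO wells and -100% = cell-free medium wells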
#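 IDH1KD HT-1080 cells, 750/well, RPMI + 5% FBS; compound pinned after 2 h settling; 48 h, 37 °C; CellTiter-Glo luminescence; % activity normalised to DMSO and no-cell wells; curves fitted, classed by r2 and efficacy.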
# HT1080-NT tox: kills 2HG-producing HT-1080-NT fibrosarcoma cells; HT-1080-NT fibrosarcoma viability, CellTiter-Glo ATP luminescence, 48 h; Potency, µM (top dose mostly 46.1 µM), without a hit: at the top dose activity, negative = less viability, actives largely listed as cytotoxic; 360,000 compounds, 1.6% hits;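 further: NT is the 2HG producing partner of a matched IDH1 knockdown line; potency means the concentration at half of the fitted maximal effect; 0% = DMSO-treated cells and -100% = media-only wells without cells; nearly all actives have a fitted effect of over 55% in size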
#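 Viability of the 2HG-overproducing fibrosarcoma line after 48 hours of compound exposure at 37 degrees C was determined by luminescence with CellTiter-Glo, and concentration-effect curves were then fitted and categorized.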
# TDP1 cell noCPT: qHTS for Inhibitors of human tyrosyl-DNA phosphodiesterase 1 (TDP1): qHTS in cells in absence of CPT; 420,000 compounds, 15% hits; DT40 Tdp1-/- hTDP1 cells, no CPT, ATP luminescence, 48 h; Potency, µM (highest dose often 46.2 µM), without a hit: at the top dose activity change, negative = growth inhibition, actives largely listed as inhibitors; further: potency means the concentration at half of the fitted maximal effect; nearly all actives have a fitted effect of over 55% in size
#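 Cells were dispensed at 400 per well, compounds added by pin tool, plates incubated ≥48 hr at 37 °C, then CellTiter-Glo added for 30 min at room temperature before luminescence reading. Line: DT40 Tdp1-/- complemented with hTDP1; camptothecin omitted.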
# IL-1B inflam inh: blocks inflammasome-driven IL-1 beta release. 360,000 compounds, 4.7% hits. activity change, % at 57.5 µM. THP-1 LPS/ATP IL-1B secretion, AlphaLISA, 16 h; hits give low values. AID 743279; in the data active means activity change below about -50%; inconclusive means mostly about -30% to -49%
#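 THP-1 cells pretreated 1 hr with compounds (up to 57.5 uM final), then stimulated with LPS (250 ng/mL final) plus ATP (1.25 mM final); secreted IL-1B measured by AlphaLISA after 16 hr, decreased signal indicating inhibition.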
# Starred values were filed as active, the others as inactive; u = inconclusive; x = not tested or not shown; [ ] = remark or other dose. Many of the other results were omitted from the sample, so hits are more common in it than they were. Unless noted, the call rests on the fitted dose curve; in most records, active means well fitted curve in the direction sought with a large enough effect; inconclusive means small, poorly fitted or top-dose-only effect, or another doubt; inactive means no such curve, though single readings can be large; an effect the other way counts as inactive or inconclusive. Unless noted, on the % scale 0 is the no-effect control and ±100 the full control effect.
SMILES,DT40 TDP1 CPT,ALOX12 inh,HT1080 IDH1KD tx,HT1080-NT tox,TDP1 cell noCPT,IL-1B inflam inh
CCOc1ccc(-c2cc(NC(=O)Nc3cccc(C(C)=O)c3)c(C(=O)OC)s2)cc1,23µM*,-7%,x,x,-10%,x
O=C1CCC2(CNC(=O)c3cc(F)ccc3F)CCC=C2N1 (stereo unspecified),x,30%,x,x,x,x
Cc1c(Cl)c(=O)oc2cc(OC(=O)[C@@H](NC(=O)OC(C)(C)C)C(C)C)ccc12,x,-3%,x,x,x,x
CS(=O)(=O)N1C[C@H]2CCN(Cc3cc(F)c(F)cc3F)C[C@H]21,x,7%,x,x,x,x
CN1C(=O)CCC2(CNC(=O)c3ccc(Cn4ccnc4)o3)CCC=C12 (stereo unspecified),x,1%,x,x,x,x
COc1ccccc1-c1nnc(SCC(=O)N(C)C2(c3ccccc3Cl)CCCCC2=O)o1 (stereo unspecified),x,-26%,x,x,x,x
COC(=O)c1cccc(CSc2nc3ccccc3[nH]2)c1,u,-5%,-12%,0%,16µM*,3
CC1(C(=O)NCCc2c[nH]c3ccccc23)CCCCC(=O)N1 (stereo unspecified),x,3%,x,x,x,x
COCCN1C(=O)CS(=O)(=O)C12CCN(C(=O)Cc1ccc(OC)c(Cl)c1)CC2,x,11%,x,x,x,x
COC(=O)c1cc(S(=O)(=O)Nc2c(C)cccc2C)cn1C,-1%,4%,5%,0%,-14%,13
COCCC(=O)N[C@H]1C[C@@H](c2nc(-c3cnccn3)no2)N(C)C1,x,8%[176 µM],x,x,x,x
Cc1ccc(S(=O)(=O)N2CCCCC2)cc1NC(=O)COc1ccccc1,u,-7%,-22%,-21%,u,14
CCOc1ccccc1C(=O)N1CCN(C(c2ccccc2)c2ccccc2)CC1,u,-14%,0%,0%,u,-83*
Cc1nn(CC(=O)NCCCN2CCCC2)c(=O)c2nn(-c3ccccc3)c(C)c12,2%,-12%,10%,8%,34%,-10
Cn1cc(C2c3nccn3CCCN2C(=O)c2cccn2C)cn1 (stereo unspecified),x,18%,x,x,x,x
c1ccc(OCCn2cnc3ccccc32)cc1,u,u,16%,3%,u,-4
CN1CCCC1CCNc1ccc2c(=O)c3ccccc3oc2c1 (stereo unspecified),u,-15%,-3%,-9%,18µM*,-83*
COc1ccccc1-n1cnc2sc3c(c2c1=O)CCCC3,x,-9%,x,x,x,x
COCCCNC(=O)c1cc2c(=O)n3cccc(C)c3nc2n(C(C)C)c1=N,-17%,-12%,-6%,0%,u,-69*
CCOc1ccc(-c2cn3c(n2)sc2cc(C(=O)NC4CCCc5ccccc54)ccc23)cc1 (stereo unspecified),12µM*,-10%,x,x,5.2µM*,x
CC(C)n1c(CN(C)c2ccccc2)nc2ccccc21,u,u,-10%,-16%,u,-8
Cc1ccc(S(=O)(=O)N(C)CC2CCOC2)c(C)c1 (stereo unspecified),x,28%,x,x,x,x
Cc1nc(NC(=O)CSc2nc3ccccc3s2)sc1C(=O)N(C)C,-4%,40µM*,-2%,-2%,u,15
CC(C)c1nn2c(=O)cc(COC(=O)c3ccccc3NC(=O)c3cccc(Cl)c3)nc2s1,16µM*,u,x,x,18µM*,x
CN(C)S(=O)(=O)c1ccc(NC(=O)CSc2ncnc3ccccc23)cc1,-27%,-13%,-26%,-12%,u,-102*
CCN(c1ccccc1)S(=O)(=O)c1cc(C(=O)NCC(c2ccco2)N2CCCCC2)ccc1C (stereo unspecified),u,-23%,-10%,-14%,u,-79*
Cc1cc(CNC(=O)COc2ccc(F)cc2Cl)cc(C)c1O,-22%,-13%,-10%,-11%,-30%,-88*

# Source: PubChem (National Center for Advancing Translational Sciences (NCATS))
